{"source": "PubChem BioAssay (Tox21)", "note": "Unmarked numbers belong to inactive results. Results filed as inconclusive are left out. Active and inactive are the calls of the source. Calls come from the whole dose curve; as a rule, active = well fitted curve in the direction sought with a large enough effect in the repeat runs; inconclusive = weak or mixed curves; inactive = no such curve, though single readings can be large; an effect the other way counts as inactive or inconclusive. % is set by controls: 0 for no effect and ±100 for the full control effect. Note: nearly all actives have a fitted effect of over 50% in size."}
{"assay": "qHTS RealTime-Glo MT Cell Viability Assay in HEK293 cells - 32 hour (AID 1224868); note: top concentration of the series differs between compounds", "settings": "RealTime-Glo luminescence; series mostly up to 76.8 µM; activity change, negative = cytotoxic: at the top concentration", "procedure,_shortened": "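Nonlytic real-time viability readout: viable cells convert prosubstrate to NanoLuc substrate, giving luminescence proportional to live cell number. HEK293, 600 cells/well, compound added after 5 h, continuous culture at 37 C.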"}
{"smiles": "NC(CCC(=O)O)C(=O)O", "note": "(stereo not given)", "activity change, negative = cytotoxic": "16.4%"}
{"smiles": "CC(=O)c1ccccc1[N+](=O)[O-]", "activity change, negative = cytotoxic": "23.7%"}
{"smiles": "CC(C)(C)c1ccc(-c2ccc(C(C)(C)C)cc2)cc1", "activity change, negative = cytotoxic": "-1.94%"}
{"smiles": "c1ccc2sc(SN3CCOCC3)nc2c1", "activity change, negative = cytotoxic": "2.73% [at 35.3 µM]"}
{"smiles": "CCOC(=O)COc1cc(-n2ncc(C(F)(F)F)c(C)c2=O)c(F)cc1Cl", "activity change, negative = cytotoxic": "-7.44%"}
{"smiles": "CCN[C@H]1C[C@H](C)S(=O)(=O)c2sc(S(N)(=O)=O)cc21", "activity change, negative = cytotoxic": "0.194% [at 35.3 µM]"}
{"smiles": "COc1cc(-c2ccc(=O)[nH]n2)ccc1OC(F)F", "activity change, negative = cytotoxic": "-2.78% [at 35.3 µM]"}
{"smiles": "CCOC(=O)C(=O)CCCCCCl", "activity change, negative = cytotoxic": "3.3% [at 35.3 µM]"}
{"smiles": "CCN1CCOCC1", "activity change, negative = cytotoxic": "-3.37%"}
{"smiles": "C[C@H]1[C@H](NC(=O)/C(=N/OC(C)(C)C(=O)O)c2csc(N)n2)C(=O)N1S(=O)(=O)O", "note": "(stereo in doubt)", "activity change, negative = cytotoxic": "1.22% [at 35.3 µM]"}
{"smiles": "Cc1c(N)c(=O)n(-c2ccccc2)n1C", "activity change, negative = cytotoxic": "-6.38% [at 35.3 µM]"}
{"smiles": "Nc1ccncc1N", "activity change, negative = cytotoxic": "11% [at 35.3 µM]"}
{"smiles": "C[N+](C)(CCOc1ccccc1)Cc1cccs1", "activity change, negative = cytotoxic": "6.13% [at 35.3 µM]"}
{"smiles": "OCCCCCO", "activity change, negative = cytotoxic": "3.37%"}
{"assay": "A CellTox Green Cytotoxicity Assay to monitor cytotoxicity in HEK293 cells - 0 hour (AID 1224869)", "settings": "CellTox Green fluorescence; series mostly up to 76.8 µM; cytotoxicity: at the top concentration", "procedure,_shortened": "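Each value comes from one timepoint of a single continuous run in which HEK293 cells with CellTox Green were exposed to compound for up to 40 h at 37 C, dye fluorescence rising with cell death.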"}
{"smiles": "CC(=O)c1ccc2ccccc2c1", "cytotoxicity": "-0.25%"}
{"smiles": "CCCCc1nc(Cl)c(CO)n1Cc1ccc(-c2ccccc2-c2nn[nH]n2)cc1", "cytotoxicity": "0.311% [at 35.3 µM]"}
{"smiles": "NO", "cytotoxicity": "2.38%"}
{"smiles": "COC(=O)Nc1ccc(Cl)c(Cl)c1", "cytotoxicity": "-13.7%"}
{"smiles": "NC(=O)N1c2ccccc2CC(=O)c2ccccc21", "cytotoxicity": "3.59% [at 35.3 µM]"}
{"smiles": "CC1=CC(=O)[C@H]2C[C@@H]1C2(C)C", "cytotoxicity": "6.08%"}
{"smiles": "CC(C)(N)C#N", "cytotoxicity": "-0.559%"}
{"smiles": "O=C(O)c1cn(C2CC2)c2cc(N3CCNCC3)c(F)cc2c1=O", "cytotoxicity": "0.5% [at 35.3 µM]"}
{"smiles": "CO/N=C(\\C(=O)N[C@@H]1C(=O)N2C(C(=O)O)=C(CSc3nc(=O)c(O)nn3C)CS[C@H]12)c1csc(N)n1", "cytotoxicity": "-0.1% [at 35.3 µM]"}
{"smiles": "O=S(=O)(O)c1cccc2ccccc12", "cytotoxicity": "-0.117%"}
{"smiles": "CC1=NN(c2cc(S(=O)(=O)O)ccc2Cl)C(=O)C1N=Nc1ccccc1", "note": "(stereo not given)", "cytotoxicity": "0.318%"}
{"smiles": "COc1ccc2cc1Oc1cc3c(cc1OC)CC[N+](C)(C)[C@H]3Cc1ccc(cc1)Oc1c(OC)c(OC)cc3c1[C@@H](C2)[N+](C)(C)CC3", "cytotoxicity": "1.18% [at 35.3 µM]"}
{"smiles": "CCCC(C)C(=O)OCC", "note": "(stereo not given)", "cytotoxicity": "1.32%"}
{"smiles": "COc1c(N2CCNC(C)C2)c(F)cc2c(=O)c(C(=O)O)cn(C3CC3)c12", "note": "(stereo not given)", "cytotoxicity": "-1.76% [at 35.3 µM]"}
{"smiles": "CC(=O)OCC(=O)[C@@]1(O)[C@H](C)C[C@H]2[C@@H]3CCC4=CC(=O)C=C[C@]4(C)[C@@]3(F)[C@@H](O)C[C@@]21C", "cytotoxicity": "-9.53% [at 35.3 µM]"}
{"smiles": "Nc1ccccn1", "cytotoxicity": "3.45%"}
{"smiles": "O=C(CO)[C@@H](O)[C@H](O)[C@@H](O)CO", "cytotoxicity": "2.72% [at 35.3 µM]"}
{"smiles": "CCC(C)(CN(C)C)OC(=O)c1ccccc1", "note": "(stereo not given)", "cytotoxicity": "0.438% [at 35.3 µM]"}
{"smiles": "NC(N)=NCCN1CCCCCCC1", "cytotoxicity": "4.87% [at 0.29 µM]"}
{"smiles": "O=C(O)CNC(=O)c1ccc(CO)o1", "cytotoxicity": "-5.27%"}
{"smiles": "CCCCS(=O)(=O)N[C@@H](Cc1ccc(OCCCCC2CCNCC2)cc1)C(=O)O", "cytotoxicity": "-3.04% [at 35.3 µM]"}
{"smiles": "COc1ccnc(CS(=O)c2nc3cc(OC(F)F)ccc3[nH]2)c1OC", "note": "(stereo not given)", "cytotoxicity": "-3.13%"}
{"smiles": "NC(CCC(=O)O)C(=O)O", "note": "(stereo not given)", "cytotoxicity": "1.01%"}
{"smiles": "CC1(C)[C@@H]2CC[C@@]1(C)[C@H](O)C2", "cytotoxicity": "0.719%"}
{"smiles": "CC(=O)c1ccccc1[N+](=O)[O-]", "cytotoxicity": "2.13%"}
{"smiles": "CC(C)(C)c1ccc(-c2ccc(C(C)(C)C)cc2)cc1", "cytotoxicity": "-0.996%"}
{"smiles": "c1ccc2sc(SN3CCOCC3)nc2c1", "cytotoxicity": "4.24% [at 35.3 µM]"}
{"smiles": "CCOC(=O)COc1cc(-n2ncc(C(F)(F)F)c(C)c2=O)c(F)cc1Cl", "cytotoxicity": "0.792%"}
{"smiles": "CCN[C@H]1C[C@H](C)S(=O)(=O)c2sc(S(N)(=O)=O)cc21", "cytotoxicity": "5.61% [at 35.3 µM]"}
{"smiles": "COc1cc(-c2ccc(=O)[nH]n2)ccc1OC(F)F", "cytotoxicity": "0.314% [at 35.3 µM]"}
{"smiles": "CCOC(=O)C(=O)CCCCCCl", "cytotoxicity": "2.6% [at 35.3 µM]"}
{"smiles": "CCN1CCOCC1", "cytotoxicity": "-0.587%"}
{"smiles": "C[C@H]1[C@H](NC(=O)/C(=N/OC(C)(C)C(=O)O)c2csc(N)n2)C(=O)N1S(=O)(=O)O", "note": "(stereo in doubt)", "cytotoxicity": "-2.68% [at 35.3 µM]"}
{"smiles": "Cc1c(N)c(=O)n(-c2ccccc2)n1C", "cytotoxicity": "1.21% [at 35.3 µM]"}
{"smiles": "Nc1ccncc1N", "cytotoxicity": "0.762% [at 35.3 µM]"}
{"smiles": "C[N+](C)(CCOc1ccccc1)Cc1cccs1", "cytotoxicity": "-0.82% [at 35.3 µM]"}
{"smiles": "OCCCCCO", "cytotoxicity": "-6.11%"}
{"assay": "qHTS RealTime-Glo MT Cell Viability Assay in HepG2 cells - 40 hour (AID 1224870); note: potency is the fitted concentration of half-maximal effect", "settings": "RealTime-Glo luminescence; series mostly up to 76.8 µM; activity change, negative = cytotoxic: at the top concentration", "procedure,_shortened": "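HepG2 cells mixed with RealTime-Glo MT reagents (NanoLuc plus cell-permeant prosubstrate) were seeded at 600 cells/well, incubated 5 h at 37 C/5% CO2, then pinned with compounds in DMSO; nonlytic luminescence tracked viability during 40 h treatment.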"}
{"smiles": "CC(=O)c1ccc2ccccc2c1", "activity change, negative = cytotoxic": "0.654%"}
{"smiles": "CCCCc1nc(Cl)c(CO)n1Cc1ccc(-c2ccccc2-c2nn[nH]n2)cc1", "activity change, negative = cytotoxic": "-2.27% [at 35.3 µM]"}
{"smiles": "NO", "activity change, negative = cytotoxic": "-0.382%"}
{"smiles": "COC(=O)Nc1ccc(Cl)c(Cl)c1", "activity change, negative = cytotoxic": "0.364%"}
{"smiles": "NC(=O)N1c2ccccc2CC(=O)c2ccccc21", "activity change, negative = cytotoxic": "0.0898% [at 35.3 µM]"}
{"smiles": "CC(C)(N)C#N", "activity change, negative = cytotoxic": "-6.1%"}
{"smiles": "O=C(O)c1cn(C2CC2)c2cc(N3CCNCC3)c(F)cc2c1=O", "activity change, negative = cytotoxic": "3.48% [at 35.3 µM]"}
{"smiles": "CO/N=C(\\C(=O)N[C@@H]1C(=O)N2C(C(=O)O)=C(CSc3nc(=O)c(O)nn3C)CS[C@H]12)c1csc(N)n1", "activity change, negative = cytotoxic": "0.369% [at 35.3 µM]"}
{"smiles": "O=S(=O)(O)c1cccc2ccccc12", "activity change, negative = cytotoxic": "-0.951%"}
{"smiles": "COc1ccc2cc1Oc1cc3c(cc1OC)CC[N+](C)(C)[C@H]3Cc1ccc(cc1)Oc1c(OC)c(OC)cc3c1[C@@H](C2)[N+](C)(C)CC3", "Potency": "16.9 µM (active)"}
{"smiles": "CCCC(C)C(=O)OCC", "note": "(stereo not given)", "activity change, negative = cytotoxic": "-0.635%"}
{"smiles": "CC(=O)OCC(=O)[C@@]1(O)[C@H](C)C[C@H]2[C@@H]3CCC4=CC(=O)C=C[C@]4(C)[C@@]3(F)[C@@H](O)C[C@@]21C", "activity change, negative = cytotoxic": "-1.89% [at 35.3 µM]"}
{"smiles": "Nc1ccccn1", "activity change, negative = cytotoxic": "-4.33%"}
{"smiles": "O=C(CO)[C@@H](O)[C@H](O)[C@@H](O)CO", "activity change, negative = cytotoxic": "3.27% [at 35.3 µM]"}
{"smiles": "CCC(C)(CN(C)C)OC(=O)c1ccccc1", "note": "(stereo not given)", "activity change, negative = cytotoxic": "-0.266% [at 35.3 µM]"}
{"smiles": "NC(N)=NCCN1CCCCCCC1", "activity change, negative = cytotoxic": "0.511% [at 0.29 µM]"}
{"smiles": "Cc1ccc(C(=O)Nc2ccc(S(=O)(=O)O)c3cc(S(=O)(=O)O)cc(S(=O)(=O)O)c23)cc1NC(=O)c1cccc(NC(=O)Nc2cccc(C(=O)Nc3cc(C(=O)Nc4ccc(S(=O)(=O)O)c5cc(S(=O)(=O)O)cc(S(=O)(=O)O)c45)ccc3C)c2)c1", "activity change, negative = cytotoxic": "3.51% [at 35.3 µM]"}
{"smiles": "CCCCS(=O)(=O)N[C@@H](Cc1ccc(OCCCCC2CCNCC2)cc1)C(=O)O", "activity change, negative = cytotoxic": "2.83% [at 35.3 µM]"}
{"smiles": "COc1ccnc(CS(=O)c2nc3cc(OC(F)F)ccc3[nH]2)c1OC", "note": "(stereo not given)", "activity change, negative = cytotoxic": "-0.306%"}
{"smiles": "NC(CCC(=O)O)C(=O)O", "note": "(stereo not given)", "activity change, negative = cytotoxic": "-11.2%"}
{"smiles": "CC1(C)[C@@H]2CC[C@@]1(C)[C@H](O)C2", "activity change, negative = cytotoxic": "0.353%"}
{"smiles": "CC(=O)c1ccccc1[N+](=O)[O-]", "activity change, negative = cytotoxic": "0.994%"}
{"smiles": "CC(C)(C)c1ccc(-c2ccc(C(C)(C)C)cc2)cc1", "activity change, negative = cytotoxic": "-2.6%"}
{"smiles": "c1ccc2sc(SN3CCOCC3)nc2c1", "activity change, negative = cytotoxic": "1.66% [at 35.3 µM]"}
{"smiles": "CCOC(=O)COc1cc(-n2ncc(C(F)(F)F)c(C)c2=O)c(F)cc1Cl", "activity change, negative = cytotoxic": "-0.254%"}
{"smiles": "CCN[C@H]1C[C@H](C)S(=O)(=O)c2sc(S(N)(=O)=O)cc21", "activity change, negative = cytotoxic": "-0.392% [at 35.3 µM]"}
{"smiles": "COc1cc(-c2ccc(=O)[nH]n2)ccc1OC(F)F", "activity change, negative = cytotoxic": "-2.78% [at 35.3 µM]"}
{"smiles": "CCOC(=O)C(=O)CCCCCCl", "activity change, negative = cytotoxic": "4.02% [at 35.3 µM]"}
{"smiles": "CCN1CCOCC1", "activity change, negative = cytotoxic": "0.12%"}
{"smiles": "C[C@H]1[C@H](NC(=O)/C(=N/OC(C)(C)C(=O)O)c2csc(N)n2)C(=O)N1S(=O)(=O)O", "note": "(stereo in doubt)", "activity change, negative = cytotoxic": "-2.24% [at 35.3 µM]"}
{"smiles": "Cc1c(N)c(=O)n(-c2ccccc2)n1C", "activity change, negative = cytotoxic": "4.1% [at 35.3 µM]"}
{"smiles": "Nc1ccncc1N", "activity change, negative = cytotoxic": "0.64% [at 35.3 µM]"}
{"smiles": "C[N+](C)(CCOc1ccccc1)Cc1cccs1", "Potency": "23.9 µM (active)"}
{"smiles": "OCCCCCO", "activity change, negative = cytotoxic": "1.1%"}
